In PubChem BioAssay (NCI):
About 79,000 compounds went through this panel and 15% of them were active in at least one assay; those are over-represented in the sample as a whole. A number with no mark means an inactive call. The source made the active and inactive calls. Cut-off read from the data, not from the text of the source: active = growth inhibition above about 70%; inactive = the rest. Where a SMILES comes first, the peptide text is derived from it. The star is where a group is joined. OSu = O=C1CCC(=O)N1O*; OBn = c1ccc(CO*)cc1; Bn = c1ccc(C*)cc1

Key:
[1] = NCI Yeast Anticancer Drug Screen. Data for the rad50 strain (AID 155);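 note: 0% = growth of vehicle-only cultures of the same strain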; conditions: S. cerevisiae rad50 strain growth inhibition, hits give high values
In short: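 Relative growth inhibition (compound vs vehicle) was measured in yeast with a defined repair-gene alteration.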

[2] = NCI Yeast Anticancer Drug Screen. Data for the mec2-1 strain (AID 157); conditions: S. cerevisiae mec2-1 strain, hits give high values
In short: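 Each compound was tested on mec2-1 yeast, a strain altered in DNA damage repair or cell cycle control. Growth inhibition is reported relative to vehicle.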

[3] = NCI Yeast Anticancer Drug Screen. Data for the sgs1 mgt1 strain (AID 161);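 note: 0% = growth of cultures given vehicle only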; conditions: S. cerevisiae sgs1 mgt1 strain, hits give high values
In short: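 Genetically altered yeast, compound exposure, growth inhibition relative to vehicle.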

[4] = NCI Yeast Anticancer Drug Screen. Data for the cln2 rad14 strain (AID 165);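 note: 0% = growth equal to vehicle treated cultures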; conditions: S. cerevisiae cln2 rad14 strain, hits give high values
In short: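 Test compounds were added to cln2 rad14 yeast cultures; inhibition of growth was then determined by comparison with vehicle treatment.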

[5] = NCI Yeast Anticancer Drug Screen. Data for the bub3 strain (AID 167); conditions: S. cerevisiae bub3 mutant strain, hits give high values
In short: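 Screening used yeast with an engineered genetic alteration affecting cell cycle control. Compound-exposed cultures were compared with vehicle cultures, and reduced growth was taken as inhibition.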

[6] = NCI Yeast Anticancer Drug Screen. Data for the mlh1 rad18 strain (AID 175); conditions: S. cerevisiae mlh1 rad18 strain growth inhibition, hits give high values
In short: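 Inhibition values reflect reduced growth of mutant yeast versus vehicle-treated controls following compound exposure; the mutations affect DNA damage repair.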

[7] = at 5.0 µM (retest, dose inferred, filed as 0.5)
[8] = at 50.0 µM (retest, dose inferred, filed as 5.0)

| Compound | growth inhibition [1, 7] | growth inhibition [1, 8] | growth inhibition ([1]; at 50.0 µM) | growth inhibition [2, 7] | growth inhibition [2, 8] | growth inhibition ([2]; at 50.0 µM) | growth inhibition [3, 7] | growth inhibition [3, 8] | growth inhibition ([3]; at 50.0 µM) | growth inhibition [4, 7] | growth inhibition [4, 8] | growth inhibition ([4]; at 50.0 µM) | growth inhibition [5, 7] | growth inhibition [5, 8] | growth inhibition ([5]; at 50.0 µM) | growth inhibition [6, 7] | growth inhibition [6, 8] | growth inhibition ([6]; at 50.0 µM) |
| --- | --- | --- | --- | --- | --- | --- | --- | --- | --- | --- | --- | --- | --- | --- | --- | --- | --- | --- |
| CC(c1ccc(OCc2ccccc2)cc1)c1cc2c(cc1OCCO)OCO2 (configuration not stated) | 3% | 46% | 61.2% | -1% | 41% | 76.2% (active) | 9% | 57% | 31.9% | -1% | 47% | 43.5% | 6% | 58% | 49.7% | 4% | 62% | 43.2% |
| CNC(=O)c1cccc2c(Nc3ccc(NS(C)(=O)=O)cc3OC)c3cccc(C)c3nc12 | 47% | 93% (active) | 75.8% (active) | 17% | 95% (active) | -0.8% | 12% | 66% | -4.45% | 30% | 57% | -0.4% | 19% | 91% (active) | -37.2% | 19% | 86% (active) | -24.5% |
| CCNC(=S)N/N=C(\C)c1cccc(C)n1 | -5% | 21% | 54.6% | -37% | 34% | 76.3% (active) | -31% | 22% | 54.7% | -21% | 24% | 50.9% | -20% | 27% | 62% | -9% | 21% | 37.2% |
| CC(C)CC(NC(=O)C(N)CCC(=O)OCc1ccccc1)C(=O)NC(COCc1ccccc1)C(=O)NC(Cc1ccccc1)C(=O)ON1C(=O)CCC1=O (configuration not stated) (H-E(OBn)LS(Bn)F-OSu; configuration not given here) | 54% | 66% | 81.7% (active) | 48% | 74% (active) | 84.6% (active) | 48% | 81% (active) | 83.1% (active) | 41% | 71% (active) | 86.7% (active) | 42% | 81% (active) | 80.8% (active) | 60% | 79% (active) | 79% (active) |
| COc1cc2cc[n+]3c4ccc([N+](=O)[O-])cc4ccc3c2cc1OC | 73% (active) | 81% (active) | 44.8% | 14% | 73% (active) | 55.5% | 42% | 80% (active) | 70% (active) | 31% | 71% (active) | 68.3% | 43% | 81% (active) | 57.7% | 66% | 69% | 46% |
| CCC(C)OC(=O)Nc1cccc(Cl)c1 (configuration not stated) | 12% | 61% | 83.4% (active) | -7% | 1% | 23.9% | 4% | 14% | 79.5% (active) | 6% | -16% | 14.8% | -19% | -8% | 1.4% | 5% | 29% | 78.8% (active) |
| CC(=O)N1C/C(=C\c2ccccc2)C(=O)/C(=C/c2ccccc2)C1 | 60% | 87% (active) | 84.9% (active) | 47% | 92% (active) | 82.7% (active) | 46% | 98% (active) | 79.5% (active) | 35% | 88% (active) | 67.5% | 47% | 91% (active) | 87.8% (active) | 62% | 96% (active) | 78.9% (active) |
| COC(=O)C(=C(c1ccccc1)c1ccccc1)c1ccccc1 | 3% | -1% | 25.8% | 0% | 4% | 23.1% | 4% | -1% | 52% | 0% | 4% | 43.1% | -2% | -3% | 89.6% (active) | -3% | 7% | 35.6% |
| BrCC1(CBr)COC1 | 4% | 47% | 3.85% | 5% | 64% | 2.2% | 6% | 56% | 7.75% | -3% | 30% | -8.15% | 29% | 94% (active) | 87% (active) | 2% | 87% (active) | 9.45% |
